In PubChem BioAssay (NCI):
This is part of a sample that, as a whole, favours compounds with a hit. Of some 79,000 tested, about 15% had one in any assay. Values without a mark were called inactive. The source made the active and inactive calls. Rule as the data show it: active = growth inhibition above about 70%; inactive = the rest.

Experiments:
[1] = NCI Yeast Anticancer Drug Screen. Data for the rad50 strain (AID 155);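 also: 0% = growth of vehicle-only cultures of the same strain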; conditions: S. cerevisiae rad50 strain growth inhibition, hits give high values
In short: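 DNA repair mutant yeast, compound exposure, growth read-out; inhibition is taken relative to vehicle.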

[2] = NCI Yeast Anticancer Drug Screen. Data for the mec2-1 strain (AID 157); conditions: S. cerevisiae mec2-1 strain, hits give high values
In short: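 Each compound was tested on mec2-1 yeast, a strain altered in DNA damage repair or cell cycle control. Growth inhibition is reported relative to vehicle.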

[3] = NCI Yeast Anticancer Drug Screen. Data for the sgs1 mgt1 strain (AID 161);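 also: 0% = growth of cultures given vehicle only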; conditions: S. cerevisiae sgs1 mgt1 strain, hits give high values
In short: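 Genetically altered yeast, compound exposure, growth inhibition relative to vehicle.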

[4] = NCI Yeast Anticancer Drug Screen. Data for the cln2 rad14 strain (AID 165);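 also: 0% = growth equal to vehicle treated cultures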; conditions: S. cerevisiae cln2 rad14 strain, hits give high values
In short: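 Test compounds were added to cln2 rad14 yeast cultures; inhibition of growth was then determined by comparison with vehicle treatment.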

[5] = NCI Yeast Anticancer Drug Screen. Data for the bub3 strain (AID 167); conditions: S. cerevisiae bub3 mutant strain, hits give high values
In short: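 In this screen, a yeast mutant lacking normal mitotic checkpoint function is challenged with compound. Relative growth versus vehicle gives the inhibition value.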

[6] = NCI Yeast Anticancer Drug Screen. Data for the mlh1 rad18 strain (AID 175); conditions: S. cerevisiae mlh1 rad18 strain growth inhibition, hits give high values
In short: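 Inhibition values reflect reduced growth of mutant yeast versus vehicle-treated controls following compound exposure; the mutations affect DNA damage repair.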

[7] = NCI Yeast Anticancer Drug Screen. Data for the wt2 strain (AID 169);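 also: 0% = growth of vehicle-treated yeast cultures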; conditions: S. cerevisiae wt2 strain growth inhibition, hits give high values
In short: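 The panel's yeast strains carry defined changes in DNA repair or cell cycle genes. Each strain is grown with compound, and growth loss is scored relative to vehicle.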

[8] = at 5.0 µM (retest, dose inferred, filed as 0.5)
[9] = at 50.0 µM (retest, dose inferred, filed as 5.0)

Structure (SMILES): Cc1ccccc1C(=O)CN
- growth inhibition [1, 8]: -3%
- growth inhibition [1, 9]: -2%
- growth inhibition ([1]; at 50.0 µM): 16.4%
- growth inhibition [2, 8]: 0%
- growth inhibition [2, 9]: -3%
- growth inhibition ([2]; at 50.0 µM): -6%
- growth inhibition [3, 8]: -1%
- growth inhibition [3, 9]: 0%
- growth inhibition ([3]; at 50.0 µM): -4.2%
- growth inhibition [4, 8]: -5%
- growth inhibition [4, 9]: -3%
- growth inhibition ([4]; at 50.0 µM): 81.3% (active)
- growth inhibition [5, 8]: -2%
- growth inhibition [5, 9]: -9%
- growth inhibition ([5]; at 50.0 µM): -13.1%

Structure (SMILES): Br[C](Br)(Br)[Hg][c]1ccccc1
- growth inhibition [1, 8]: 99% (active)
- growth inhibition [1, 9]: 98% (active)
- growth inhibition ([1]; at 50.0 µM): 87.3% (active)
- growth inhibition [2, 8]: 100% (active)
- growth inhibition [2, 9]: 99% (active)
- growth inhibition ([2]; at 50.0 µM): 89.8% (active)
- growth inhibition [3, 8]: 100% (active)
- growth inhibition [3, 9]: 99% (active)
- growth inhibition ([3]; at 50.0 µM): 90% (active)
- growth inhibition [4, 8]: 99% (active)
- growth inhibition [4, 9]: 98% (active)
- growth inhibition ([4]; at 50.0 µM): 89.3% (active)
- growth inhibition [5, 8]: 100% (active)
- growth inhibition [5, 9]: 99% (active)
- growth inhibition ([5]; at 50.0 µM): 89.1% (active)
- growth inhibition [6, 8]: 99% (active)
- growth inhibition [6, 9]: 98% (active)

Structure (SMILES): COC(COC(N)=O)C1=C(N2CC2)C(=O)C(C)=C(N2CC2)C1=O (configuration not stated)
- growth inhibition [1, 8]: 47%
- growth inhibition [1, 9]: 98% (active)
- growth inhibition ([1]; at 50.0 µM): 66.1%
- growth inhibition [2, 8]: 39%
- growth inhibition [2, 9]: 99% (active)
- growth inhibition ([2]; at 50.0 µM): 71.2% (active)
- growth inhibition [3, 8]: 50%
- growth inhibition [3, 9]: 99% (active)
- growth inhibition ([3]; at 50.0 µM): 43.3%
- growth inhibition [4, 8]: 40%
- growth inhibition [4, 9]: 98% (active)
- growth inhibition ([4]; at 50.0 µM): 50.6%
- growth inhibition [5, 8]: 42%
- growth inhibition [5, 9]: 99% (active)
- growth inhibition ([5]; at 50.0 µM): 24.9%
- growth inhibition [6, 8]: 76% (active)
- growth inhibition [6, 9]: 97% (active)

Structure (SMILES): O=C1NC(=S)NC(=O)C1=C/C=C/c1ccccc1
- growth inhibition [1, 8]: 33%
- growth inhibition [1, 9]: 40%
- growth inhibition ([1]; at 50.0 µM): 73% (active)
- growth inhibition [2, 8]: 40%
- growth inhibition [2, 9]: 32%
- growth inhibition ([2]; at 50.0 µM): 46.6%
- growth inhibition [3, 8]: 4%
- growth inhibition [3, 9]: 89% (active)
- growth inhibition ([3]; at 50.0 µM): 79.7% (active)
- growth inhibition [4, 8]: 44%
- growth inhibition [4, 9]: 89% (active)
- growth inhibition ([4]; at 50.0 µM): 31.8%
- growth inhibition [5, 8]: 26%
- growth inhibition [5, 9]: 84% (active)
- growth inhibition ([5]; at 50.0 µM): 73.7% (active)
- growth inhibition ([7]; at 1.2 µM): -15%
- growth inhibition ([7]; at 3.7 µM): -3%
- growth inhibition ([7]; at 11.0 µM): 2%
- growth inhibition ([7]; at 33.0 µM): 46%
- growth inhibition ([7]; at 100.0 µM): 98% (active)
- growth inhibition [6, 8]: 29%
- growth inhibition [6, 9]: 33%
- growth inhibition ([6]; at 50.0 µM): 69.7%
